Compound activity deposited in PubChem BioAssay by several laboratories.
The sample as a whole holds a higher share of hits than the screen did.
AMPAR-TARP mod: GluA2-stargazin AMPA receptor complex modulation | O88602+P19491 | HEK293 GluA2+stargazin, membrane potential dye (FDSS), glutamate EC50; hits were called plate by plate, in both directions | calls only at 30 µM | 3.5% of 40,000 active;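 active = any of four per-well response measures lying three or more SD from its plate-wide compound average, in either direction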
Target sequence (O88602 whole entry, looked up): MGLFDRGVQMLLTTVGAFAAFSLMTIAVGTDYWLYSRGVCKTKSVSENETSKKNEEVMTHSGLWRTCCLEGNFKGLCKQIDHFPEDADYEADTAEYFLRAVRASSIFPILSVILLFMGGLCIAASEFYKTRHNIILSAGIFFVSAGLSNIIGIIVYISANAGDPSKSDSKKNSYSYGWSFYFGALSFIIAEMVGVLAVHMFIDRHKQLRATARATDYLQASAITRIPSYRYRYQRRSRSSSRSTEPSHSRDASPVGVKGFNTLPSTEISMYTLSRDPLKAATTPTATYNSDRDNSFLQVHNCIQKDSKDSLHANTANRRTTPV
Target sequence (P19491 whole entry, looked up): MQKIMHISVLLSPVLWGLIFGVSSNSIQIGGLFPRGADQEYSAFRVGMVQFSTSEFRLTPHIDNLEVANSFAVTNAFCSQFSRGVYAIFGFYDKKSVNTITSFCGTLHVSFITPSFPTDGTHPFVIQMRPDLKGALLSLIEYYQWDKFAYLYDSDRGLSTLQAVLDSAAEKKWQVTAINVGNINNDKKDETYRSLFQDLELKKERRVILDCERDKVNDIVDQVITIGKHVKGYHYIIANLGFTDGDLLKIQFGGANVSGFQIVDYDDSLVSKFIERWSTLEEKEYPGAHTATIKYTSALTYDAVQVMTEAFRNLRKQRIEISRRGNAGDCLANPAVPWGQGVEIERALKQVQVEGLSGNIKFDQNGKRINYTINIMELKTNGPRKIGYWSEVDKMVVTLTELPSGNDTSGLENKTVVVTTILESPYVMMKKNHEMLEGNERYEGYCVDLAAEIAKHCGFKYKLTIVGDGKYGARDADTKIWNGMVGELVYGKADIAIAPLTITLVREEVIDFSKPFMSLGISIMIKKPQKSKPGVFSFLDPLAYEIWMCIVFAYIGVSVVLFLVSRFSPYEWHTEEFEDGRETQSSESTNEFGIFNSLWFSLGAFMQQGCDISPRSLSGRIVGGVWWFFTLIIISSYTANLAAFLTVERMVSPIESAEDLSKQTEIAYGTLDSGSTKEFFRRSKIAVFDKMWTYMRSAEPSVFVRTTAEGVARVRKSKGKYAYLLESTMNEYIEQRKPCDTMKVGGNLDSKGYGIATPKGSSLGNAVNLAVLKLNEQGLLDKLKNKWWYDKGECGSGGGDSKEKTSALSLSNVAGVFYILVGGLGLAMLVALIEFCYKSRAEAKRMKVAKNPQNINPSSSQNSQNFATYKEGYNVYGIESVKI
GIRK2 act: Activates human GIRK2-containing potassium channels | AID 1259324 | P48051 | 34,000 tested, under 10 active | HEK293 GIRK2/NPY4 cells, thallium flux fluorescence | activation (% efficacy), % for hits at 37.5 µM;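 active = primary screen hit, no activity in plain HEK293 cells, and in GIRK2-only cells above 5% efficacy rising with concentration; inactive = the rest, including fluorescent compounds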;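 also: efficacy is normalized control-subtracted fluorescence 15 s after thallium addition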
Numbers without * were called inactive; i = inactive; . = not tested or not shown; + = active, no number.

SMILES | AMPAR-TARP mod | GIRK2 act
O=S(=O)(c1cccs1)N1CCC(Cn2c(C(F)(F)F)nc3ccccc32)CC1 | + | i
CC(C)CCN1C(=O)C(C)(C)COc2ccc(NC(=O)COc3ccccc3)cc21 | + | .
COc1cccc(C(CNC(=O)C2CCCCC2)N2CCOCC2)c1 (stereo not given) | + | .
Cn1nccc1-c1nnc(NC(=O)c2ccc(Br)o2)o1 | + | i
CC(c1ccccc1)n1c(N2CCCCC2)nc2c1c(=O)n(C)c(=O)n2C (stereo not given) | + | i
O=C(Cn1cnc(-c2cccs2)cc1=O)N1CCN(c2ncccn2)CC1 | i | i
OCCCc1nc2ccccc2n1Cc1ccccc1F | i | .
Cc1ccc(Cl)cc1S(=O)(=O)NC1CCCC(O)C1 (stereo not given) | i | i
CCCN1C(=O)NC2(CCN(C(=O)Nc3cccc(C(F)(F)F)c3)CC2)C1=O | i | i
CC(C)c1nnc(C2CCN(S(=O)(=O)c3cccnc3)CC2)o1 | i | i
COCCn1c(SCC(=O)c2c(C)[nH]c3ccccc23)nc2cc(C(=O)NC(C)C)ccc2c1=O | + | .
O=C(NCC(c1ccc(F)cc1)N1CCOCC1)NC1CCCCC1 (stereo not given) | i | .
O=C(NCC(O)(c1ccco1)C1CC1)Nc1ccccc1C(F)(F)F (stereo not given) | i | i
O=C(c1ccc(Br)s1)N(CCN1CCOCC1)c1nc2ccccc2s1 | i | i
O=C(c1ccc(Br)o1)N(C(=O)N1CCCCC1)c1cccc(Cl)c1 | i | i
CCCCS(=O)(=O)NCCNc1cc(-n2cccn2)ncn1 | + | i
CCCc1c(C(=O)Nc2cccc(C(=O)OC)c2)nnn1-c1ccccc1 | + | i
O=C(Nc1ccccc1)C(=O)Nc1ccc([N+](=O)[O-])cc1 | i | .
COc1ccccc1NC(=O)C(C)Sc1nnnn1-c1ccc(Cl)cc1 (stereo not given) | i | .
COC(=O)C1=C(CS(=O)(=O)c2ccc(F)c(Cl)c2)NC(=O)NC1c1ccc(O)c(OC)c1 (stereo not given) | i | .
Cc1nnc(SCCn2c(N3CCOCC3)nc3c2c(=O)n(C)c(=O)n3C)s1 | + | .
Cc1ccc(S(=O)(=O)NCC(=O)N/N=C/c2c[nH]c3ccccc23)cc1 | i | .
O=C(NCCn1ncc2c(N3CCN(c4ccccc4)CC3)ncnc21)C12CC3CC(CC(C3)C1)C2 | i | i
Cc1c(C(=O)N(C)C)c(C(F)(F)F)nn1-c1ccccc1 | i | i
Cc1csc(C(=O)N2CCC(CN3CCN(C)CC3C)CC2)c1 (stereo not given) | i | i
SMILES | AMPAR-TARP mod | GIRK2 act
COc1ccc(C2(CNC(=O)c3ccc(F)c(F)c3)CCCC2)cc1 | . | i
CC(NC(=O)C(=O)c1c[nH]c2ccccc12)c1ccccc1 (stereo not given) | + | .
COc1ccc2nc(-c3cccc(NC(=O)c4c(F)cccc4F)c3)cn2n1 | i | i
CC1=C(C(=O)Nc2cccc(C(F)(F)F)c2)C(c2ccc(C)cc2)C2=C(CCCC2=O)N1 (stereo not given) | + | .
CS(=O)(=O)N1CCC(C(=O)Nc2nc(-c3ccc4c(c3)CCCC4)cs2)CC1 | . | i
COCCNC(=O)C(=O)Nc1c2c(nn1-c1ccc(OC)cc1)CS(=O)(=O)C2 | i | i
C#CCn1c(=NC(=O)CS(=O)(=O)Cc2ccccc2)sc2cc(S(N)(=O)=O)ccc21 | i | i
Cc1cccc(NC(=O)Cn2cccc(-c3nc(-c4ccc(Br)cc4)no3)c2=O)c1 | i | i
Cc1cccc(-n2nc3c(c2NC(=O)C(=O)NCc2ccco2)CS(=O)(=O)C3)c1 | i | i
Cc1cccc(C)c1OCC(O)Cn1c(C2CC2)nc2ccccc21 (stereo not given) | i | i
COc1ccc(NS(=O)(=O)c2cccc([N+](=O)[O-])c2)cc1 | i | .
CC(=O)Nc1ccc(C(=O)NCCCn2cccc2)cc1 | i | i
COCCn1c(=NC(=O)c2cc(C)no2)sc2cc(OC)ccc21 | i | i
O=S(=O)(NC1(c2nc(-c3cnccn3)no2)CCCCC1)c1ccc(F)c(Cl)c1 | + | i
O=C(Nc1cccc(C(F)(F)F)c1)C1CC(=O)N(c2ccc(F)cc2)C1 (stereo not given) | + | .
COc1ccc(NC(=O)CSc2nccn3nc(-c4ccccc4)cc23)c(OC)c1 | i | i
Cc1cccc(OCC(=O)Nc2ccc3c(c2)N(CCC(C)C)C(=O)C(C)(C)CO3)c1 | i | .
O=S(=O)(NCC(O)c1ccc(C(F)(F)F)cc1)c1ccc2c(c1)OCCO2 (stereo not given) | i | i
CSc1ccccc1C(=O)NCc1n[nH]c(=O)c2ccccc12 | i | i
O=C1/C(=C/c2ccc(F)cc2)Oc2cc(O)ccc21 | i | .
COc1ccc(N2CCCn3c2nc2c3c(=O)n(C/C=C/c3ccccc3)c(=O)n2C)c(OC)c1 | i | .
